Source: PubChem
IL-1B inflam inh – inflammasome signaling inhibition, IL-1 beta readout; THP-1 LPS/ATP IL-1B secretion, AlphaLISA, 16 h; hits give low values; activity change, % at 57.5 µM; 360,000 compounds, 4.7% hits; in the data active = activity change below about -50%; inconclusive = mostly about -30% to -49%
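Secreted IL-1B measured by AlphaLISA bead assay after 16 h compound exposure of THP-1 cells; compounds (final up to 57.5 uM) added 1 h before LPS (250 ng/mL) and ATP (1.25 mM) stimulation; lower signal means less secretion.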
USP1-UAF1 inh – USP1/UAF1 (human) deubiquitinase inhibition | O94782 | recombinant USP1/UAF1, Ub-Rhodamine cleavage fluorescence | Potency, µM (highest dose often 57.1 µM), hits mostly inhibitors | 390,000 compounds, 0.23% hits | AID 743255; also: nearly all actives have a fitted effect of over 60% in size
Target sequence (O94782 whole entry, looked up): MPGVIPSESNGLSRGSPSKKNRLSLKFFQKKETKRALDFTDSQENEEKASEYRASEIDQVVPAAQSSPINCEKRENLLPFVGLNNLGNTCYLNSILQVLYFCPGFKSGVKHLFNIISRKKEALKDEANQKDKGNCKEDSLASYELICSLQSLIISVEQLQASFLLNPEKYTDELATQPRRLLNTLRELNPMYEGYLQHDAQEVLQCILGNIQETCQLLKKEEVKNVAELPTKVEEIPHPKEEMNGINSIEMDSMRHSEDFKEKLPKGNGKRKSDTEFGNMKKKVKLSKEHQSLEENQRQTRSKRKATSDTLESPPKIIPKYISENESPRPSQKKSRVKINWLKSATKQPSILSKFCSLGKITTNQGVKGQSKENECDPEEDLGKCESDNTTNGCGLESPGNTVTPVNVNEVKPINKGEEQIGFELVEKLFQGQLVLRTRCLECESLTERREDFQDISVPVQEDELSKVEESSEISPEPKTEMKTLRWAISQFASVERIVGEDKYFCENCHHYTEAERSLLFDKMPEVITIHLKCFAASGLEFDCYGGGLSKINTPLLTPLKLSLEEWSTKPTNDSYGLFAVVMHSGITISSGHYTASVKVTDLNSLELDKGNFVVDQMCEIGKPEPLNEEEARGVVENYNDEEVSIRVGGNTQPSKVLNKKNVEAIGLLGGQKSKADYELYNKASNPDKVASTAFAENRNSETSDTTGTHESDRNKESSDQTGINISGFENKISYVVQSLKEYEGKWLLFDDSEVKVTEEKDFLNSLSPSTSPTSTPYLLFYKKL
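USP1/UAF1 complex at 1 nM was preincubated with compound for 15 min at room temperature, then Ub-Rho substrate (150nM final) was added. Fluorescence (480/540 nm) was read kinetically, 6 reads every 60 seconds.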
USP2a block – USP2a (human) protease inhibition. O75604. USP2 core, Ub-CHOP2 coupled fluorogenic reporter, 485/531. Potency, µM (doses to about 38.3 µM), usual class: inhibitors. 330,000 compounds, 0.01% hits
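USP2 core (10nM final) preincubated 30min RT with compound in 20mM Tris-HCl pH 8.0, 2mM CaCl2, 2mM beta-mercaptoethanol, 0.05% CHAPS; 25nM Ub-CHOP2 plus 25nM reporter substrate added, fluorescence (Ex485/Em531) read after 60min.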
ATXN viability – cell viability loss in ATXN counter-screen; S2 cells (HEK-293 line with an ATXN2-luciferase reporter) viability, CellTiter-Fluor protease fluorescence, 24 h; Potency, µM (highest dose often 56.7 µM), usual class: cytotoxic; 400,000 compounds, 0.49% hits; also: nearly all actives have a fitted effect of over 40% in size
ATXN2 expr inh – ATXN2 expression inhibition; HEK-293 ATXN2-luciferase reporter, luminescence, 24 h; AID 1745845; 360,000 compounds, 0.72% hits; Potency, µM (doses to about 57 µM), hits mostly inhibitors; also: nearly all actives have a fitted effect of over 55% in size
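ATXN2-luciferase reporter cells (luciferase flanked by upstream and downstream ATXN2 gene portions) were treated 24 h at 37 °C with compounds at up to 57 uM. SteadyGlo luminescence gave expression; GF-AFC fluorescence gave viability.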
Hits are given with their value; 0 = inactive; ? = inconclusive; - = no result shown; ! = repeats disagree; [ ] = another dose, or the depositor's remark. Hits are enriched below; roughly 4.8% of the tested compounds scored in any of these assays. Unless noted, calls follow the shape of the dose curve; as a rule, active = well fitted curve in the direction sought with a large enough effect; inconclusive = small, poorly fitted or top-dose-only effect, or another doubt; inactive = no such curve, though single readings can be large; an effect the other way counts as inactive or inconclusive.

SMILES | IL-1B inflam inh | USP1-UAF1 inh | USP2a block | ATXN viability | ATXN2 expr inh
Clc1ccc2c(c1)-c1nnc(Br)n1-c1ccccc1S2 | -55 | 0 | 0 | 0 | 0
Cc1cccc(C)c1-n1nnnc1C1c2ccccc2C(=O)N1C1CC1 (stereo not drawn) | 0 | - | - | 0 | 0
CN=C1c2cc3cc(OC)ccc3n2CCN1Cc1ccccc1 | -91 | 0 | 0 | 0 | ?
Cc1ccc(C(=O)CCC(=O)Nc2ccccc2F)cc1 | 0 | 0 | 0 | 0 | 0
CCCCOCCCNC(=O)C[C@@H]1C[C@@]2(C(=O)OC)CCCCC=C2N(Cc2cccc3ccccc23)C1=O | -51 | - | - | - | ?
CCCn1c(C)cc(C(=O)CN2C(=O)c3ccccc3S2(=O)=O)c1C | 0 | 0 | - | 0 | -
CC(C)(C)CC(C)(C)c1ccc(O)c(Cc2ccc(Cl)cc2Cl)c1 | -72 | 0 | - | 28µM | 22µM!
O=C(CSc1nc2ncccc2[nH]1)Nc1cc(F)ccc1F | - | 0 | - | - | -
Cc1ccc(Nc2nc(Cl)nc(N(C)C#N)n2)cc1 | -114.3 | 0 | 0 | 0 | 0
O=[N+]([O-])c1cc(/C=N/N2CCCCC2)ccc1Cl | 0 | 0 | 0 | 0 | 0
COc1ccc(C(=O)C(C)OC(=O)CCN2C(=O)C3CC=CCC3C2=O)cc1 (stereo not drawn) | 0 | 0 | 0 | 0 | -
CC(C)C[C@@H](CN1CCC[C@@H]1CN1C(=S)NC[C@@H]1Cc1ccc(O)cc1)N1C[C@H](Cc2ccc(O)cc2)N(CC2CCCCC2)C1=S | -80 | - | - | 25µM | ?
C=CCn1c(NS(=O)(=O)c2ccccc2)c(S(=O)(=O)c2ccc(C)cc2)c2nc3ccccc3nc21 | -84 | 28µM | 0 | ? | 0
Cc1c(C(=O)OCC(=O)NCC2CCCO2)cccc1[N+](=O)[O-] (stereo not drawn) | 0 | 0 | 0 | 0 | 0
CC1(C(=O)Nc2cccc3ccccc23)CCN1C(=O)Cc1ccc(Cl)cc1Cl (stereo not drawn) | 0 | - | - | 0 | 0
O=[N+]([O-])c1cccc(C=NNc2ccccc2)c1 | -65 | 0 | - | ? | 0
CCOC(=O)c1coc(C(=O)OCC)c1C(=O)OCC | 0 | 0 | - | 0 | 0
Cc1ccc(S(=O)(=O)Nc2ccc(O)c3ccccc23)c(C)c1 | -81 | ? | 0 | ? | 0
CC(C)(C)NCC(O)COc1ccccc1OCC1CCCO1 (stereo not drawn) | - | - | - | 0 | 0
CCCOc1ccc(C2C3=C(Nc4nc(N)[nH]c(=O)c42)c2ccccc2C3=O)cc1 (stereo not drawn) | -55 | 0 | 0 | ? | -
Cc1ccc(-c2csc(NC(=O)CCNC(=O)c3ccccc3Cl)n2)cc1 | -53 | 0 | 0 | ? | -
COc1cc(OC)cc(-c2oc3cccnc3c2C#CCCO)c1 | -64.1 | 0 | 0 | 0 | 0
C=CCn1c(CNc2ccccc2)nnc1SCC(=O)N/N=C/c1ccccc1O | 0 | 0 | 0 | 0 | 17.8µM
CCCS(=O)(=O)NCc1c(C)ncc2c1CCN(C(=O)/C=C/c1cccc(Cl)c1)C2 | - | - | - | 0 | -
CCCCOc1ccc(C(=O)NCCc2csc(-c3cccc(F)c3)n2)cc1 | - | 0 | - | 0 | 0
SMILES | IL-1B inflam inh | USP1-UAF1 inh | USP2a block | ATXN viability | ATXN2 expr inh
COc1cccc2c(N/N=C/c3ccccc3)cc(C)nc12 | 0 | 0 | 0 | 0 | 0
O=C(Nc1ccncc1)Nc1ccc(Cl)cc1 | -94 | 0 | 0 | 0 | 0
CCN1CCc2c(sc(NC(=O)c3cc4ccccc4cc3OC)c2C(N)=O)C1 | -99.6 | ? | 0 | 0 | 0
O=C(NC1CC1)C1CCN(S(=O)(=O)c2ccc(Cl)c([N+](=O)[O-])c2)CC1 | -97 | 0 | 0 | ? | -
O=C(c1sc2ccccc2c1Cl)N1CCN(CCc2ccccn2)CC1 | 0 | 0 | 0 | 0 | -
OC(COc1ccc(Cl)cc1)CN1CCC(Cc2ccccc2)CC1 (stereo not drawn) | - | 0 | 0 | 0 | ?
